Data reported in PubChem BioAssay AID652067 (The Scripps Research Institute Molecular Screening Center, 2013).
Screen size: about 370,000 compounds; about 5,400 (1.5%) were called active.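 How the source made its calls: active means activation above the mean of all tested compounds plus 3 SD (cut at about 5.5% in these data); inactive means the rest.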 The full list was thinned out, with actives kept by preference.

test system: DAF-12 nuclear receptor (Haemonchus contortus); test: hcDAF-12 driven luciferase reporter activation – cell-based, luminescence, HEK293, lit1-tk-luc reporter, primary screen (AID 652067); conditions: HEK293 hcDAF-12 lit1-tk-luc reporter, at 6.8 µM, stronger effect = higher value, 0% DMSO, 100% Δ7-dafachronic acid;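 further: 100% = response to 3 µM Δ7-dafachronic acid high control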

Structure (SMILES)	activation
O=C(Nc1ccn(Cc2ccccc2)n1)c1n[nH]c([N+](=O)[O-])c1Cl	5.98% (active)
Cc1cc(Br)cn2c(Cc3ccccc3C(F)(F)F)c(-c3ccc(C#N)cc3)nc12	0.68% (inactive)
C/C(=N\NC(=S)NC1CCCCC1)c1ccc(C)o1	-1.13% (inactive)
O=C(NCc1ccccc1)[C@@H]1CCCN1C(=O)[C@@H](NS(=O)(=O)c1ccc(F)cc1F)C1CCCCC1	-1.11% (inactive)
O=C(Nc1cccn(Cc2c(Cl)cccc2Cl)c1=O)c1ccc(Cl)cc1	-0.98% (inactive)
COC(=O)c1cc2c(c3c4cc(F)ccc4n(S(=O)(=O)c4ccccc4)c13)C(=O)N(Cc1ccccc1OC)C2	0.96% (inactive)
CCn1c(SC)nc(O)c(C(c2ccc(OC)c(O)c2)c2c(O)nc(SC)n(CC)c2=O)c1=O	-1.4% (inactive)
O=C(NN=Cc1ccco1)C(=O)Nc1ccc(Cl)c([N+](=O)[O-])c1	-1.72% (inactive)
COc1cccc(N(C(=O)CNC(=O)c2ccco2)C(C(=O)NC2CCCCC2)c2cccnc2)c1 (stereo not given)	-0.65% (inactive)
O=C(NNC(=O)c1cc(S(=O)(=O)N2CCCCC2)ccc1Cl)c1ccccc1O	1.49% (inactive)
Clc1ccc2nc(CSc3ccccc3)cn2c1	6.03% (active)
CC(=O)C1=C(C)N(Cc2ccccc2)C(=S)NC1c1cccc(Br)c1 (stereo not given)	1.52% (inactive)
CC(C)c1nc2cc(C(=O)NC(C)c3cnn(C)c3)ccc2o1 (stereo not given)	-1.66% (inactive)
O=C(NCc1ccc(F)cc1)C1CCN(C(=O)Nc2ccc(F)cc2)CC1	-1.57% (inactive)
Cc1nnc(SCC(=O)N2CCN(c3ccccc3)CC2)n1-c1ccccc1	6.51% (active)
O=C1C(=O)N(Cc2ccc(-c3ccsc3)cc2)c2ccc(OC(F)(F)F)cc21	1.15% (inactive)
COc1ccccc1N(CC(=O)Nc1ccc(C)cc1Cl)S(=O)(=O)c1cccs1	-2.56% (inactive)
Cc1c2cnn(CC(=O)NCCCN3CC(C)CC(C)C3)c(=O)c2c(C)n1Cc1ccc(Cl)cc1 (stereo not given)	-1.23% (inactive)
Nn1c(SCC(=O)Nc2ccc(S(N)(=O)=O)cc2)nnc1-c1n[nH]c2c1CCC2	-1.75% (inactive)
O=C(CSC(=S)N1CCCCC1)c1c(F)cccc1F	6.39% (active)
C/C(=N\Nc1nc2ccccc2[nH]1)c1cccs1	5.49% (inactive)
O=C(Nc1ccc([N+](=O)[O-])cc1)OCCc1ccccn1	1.17% (inactive)
NC(N)=N/N=C/c1ccc(OCc2ccc(Cl)cc2Cl)cc1	-1.35% (inactive)

Structure (SMILES)	activation
C=CS(=O)(=O)N(Cc1nnn(Cc2ccccc2)c1Br)[C@H](C(=O)OC)C(C)C	-3.12% (inactive)
O=C1NC(Nc2nc3ccccc3s2)(C(F)(F)F)C(=O)N1C1CCCCC1 (stereo not given)	2.82% (inactive)
Cc1cccc(C)c1NC(=O)COC(=O)c1c(C)nn(-c2ccccc2)c1C	-1.2% (inactive)
O=C(NC1CCC1)c1ccc(C#CC2CC2)cn1	1.58% (inactive)
Cc1ccccc1NC(=O)C1CCN(c2ncccn2)CC1	0.03% (inactive)
Cc1cc(C)c(C=NNc2nc3c([nH]2)c(=O)n(C)c(=O)n3C)c(C)c1	1.11% (inactive)
NNc1nc2c(Cl)cccc2s1	10% (active)
COc1ccc(N2CCN(CCNS(=O)(=O)c3ccc(Cl)s3)CC2)cc1	0.26% (inactive)
CC(=O)c1cccc(NC(=O)COc2ccc(S(=O)(=O)N3CCOCC3)cc2)c1	-0.45% (inactive)
COC(=O)[C@]12C[C@H](CC(=O)NCCCCc3ccccc3)C(=O)N(Cc3ccc4c(c3)OCO4)C1=C[C@H](C(C)(C)C)O[C@@H]2C	2.01% (inactive)
Cc1ccc(NC(=S)NNC(=O)CSc2nnc(SCc3ccccc3Cl)s2)cc1	0.49% (inactive)
Cc1cc2c(nc1C)CCCN2C	1.19% (inactive)
Cc1cc(C)c(/C=C2\C(=O)Nc3ccccc32)[nH]1	6.61% (active)
C=CCNc1nc(Nc2ccc(Cl)cc2)nc(OC)n1	-0.18% (inactive)
C=CCC[C@@H](Cc1ccc(F)cc1)C(=O)OC[C@H](Cc1c[nH]c2ccccc12)NC(=O)[C@@H](CC=C)CC(=O)N(CCO)Cc1ccccc1	-2.25% (inactive)
Cc1ccc2nc(NC(=O)C3CSC4(C)CCC(=O)N34)sc2c1 (stereo not given)	-0.71% (inactive)
COC(=O)C1(C)NC(c2ccccc2OC)C2C(=O)N(c3ccccc3)C(=O)C21 (stereo not given)	-2.14% (inactive)
Cc1ccc(Cc2c(-c3ccc(Cl)cc3)nc3c4ccccc4ccn23)cc1	3.04% (inactive)
Cc1ccc(Cn2cc(COC(=O)N(C)Cc3ccccc3)nn2)cc1	-1.15% (inactive)
C=CCN1C(=O)[C@@H](CC(=O)N2CCN(C(=O)OCC)CC2)[C@]2(C(=O)OCC)CCCCC/C=C/12	0.11% (inactive)
Cc1[nH]c2ccccc2c1CC(=O)Nc1ccc(Nc2cccnc2)c(-c2cccc(Cl)c2)c1	1.03% (inactive)
O=C(CCCCCN1C(=O)C2C3C=CC(C3)C2C1=O)Nc1ccccn1 (stereo not given)	2.04% (inactive)
CC(=O)c1ccc(NC(=O)c2sc3nc4n(c(=O)c3c2C)CCCCC4)cc1	3.47% (inactive)

Structure (SMILES)	activation
Cc1nc(N=C(N)N)nc2c(C)cccc12	5.96% (active)
COc1ccc(C2=NOC(COC(=O)c3ccc4ccccc4n3)C2)cc1 (stereo not given)	7.15% (active)
Nc1ccn([C@@H]2O[C@H](C(=O)N[C@H]3CCCCNC3=O)[C@@H](O)[C@H]2O)c(=O)n1	0.58% (inactive)
COC(=O)[C@]12C[C@H](CC(=O)N3CCN(C(=O)C4CC4)CC3)C(=O)N(CCC3=CCCCC3)C1=C[C@H](C(C)C)O[C@@H]2C1CC1	-1.23% (inactive)
Cc1cccc(-n2nc3c(c2NC(=O)c2cc4ccccc4o2)CS(=O)(=O)C3)c1	1.51% (inactive)
CCOc1ccc(NC(=O)CCS(=O)(=O)c2ccc3c(c2)CCCN3C(=O)CC)cc1	-1.11% (inactive)
CSc1ccc(C=Nn2c(-c3ccc(F)cc3)n[nH]c2=S)cc1	-0.55% (inactive)
N#Cc1ccccc1NC(=O)COc1c(Br)cc(Br)c2cccnc12	5.88% (active)
Cc1noc(C)c1/C=N/Nc1ccc2ccccc2n1	7.4% (active)
O=C(CSCc1ccccc1)N1CCc2ccccc21	6.78% (active)
N#Cc1c(NC(=O)C2CCCO2)sc2c1CCCCC2 (stereo not given)	6.65% (active)
CC(C)CC(=O)NC(=S)NNC(=O)c1cccc([N+](=O)[O-])c1	1.89% (inactive)
CNc1ccc([N+](=O)[O-])cc1C(=O)O	-0.16% (inactive)
COC(=O)C1=C(C(=O)OC)C2C=C(C(C)C)C1C(=O)C2(C)O (stereo not given)	-1.42% (inactive)
CC(C)(C)OC(=O)N/N=C/c1ccc(C(=O)O)cc1	7.41% (active)
CC(=O)c1ccc(NC(=O)CSC(=S)N2CCCC2)cc1	4.8% (inactive)
COc1ccc(C(=O)OCCN(C)C2CN(Cc3cn(Cc4cccc(C)c4)nn3)S(=O)(=O)C2)cc1OC (stereo not given)	-2.89% (inactive)
COC(=O)C1CN(Cc2cn(Cc3ccc(F)cc3)nn2)CCS(=O)(=O)N1Cc1ccc(Cl)cc1 (stereo not given)	-3.19% (inactive)
COc1ccc(/C(O)=C2/C(=O)C(=O)N(c3nc(C)c(C)s3)C2c2ccco2)cc1 (stereo not given)	1.96% (inactive)
CCCn1c(C)cc(C(=O)COC(=O)c2c(C)nn(-c3ccccc3)c2C)c1C	-1.95% (inactive)
CCCc1cc(C(=O)Nc2ccc(Cl)cn2)cs1	7.31% (active)
Cc1ccc(S(=O)(=O)NCCC(=O)NCc2ccc(Cl)cc2)cc1C	2.24% (inactive)
Cn1c(SCc2nc3ccccc3s2)nnc1-c1ccc2c(c1)OCO2	3.52% (inactive)

Structure (SMILES)	activation
O=C(Nc1ccccc1)N(Cc1cccnc1)Cc1ccco1	-0.9% (inactive)
O=C(Nc1cccc(C(=O)O)c1)/C(=C\c1ccccc1)NC(=O)c1ccc(Br)o1	-0.49% (inactive)
O=C(Cc1ccccc1)Nc1ccc(C(=O)Nc2ccccc2C(=O)O)cc1	0.4% (inactive)
CC(C)(C)C(=O)Nc1c(Br)c(C2CC2)nn1-c1ccccc1	-0.94% (inactive)
O=C(Nc1ccn(Cc2ccccc2)n1)c1cccc(F)c1	8.2% (active)
Cc1nn(C(=O)c2ccoc2C)c(N)c1-c1ccccc1	12.4% (active)
Cc1cccnc1NC(=O)Cn1c(=O)oc2ccccc21	6.75% (active)
O=C(N/N=C/c1cc([N+](=O)[O-])ccc1O)/C(=C\c1cccs1)NC(=O)c1ccccc1	2.67% (inactive)
COc1ccc(-c2cc3n(n2)CCc2nc4ccccc4n2-3)cc1	2.18% (inactive)
FC(F)(F)Oc1ccc(-c2cn3cccnc3n2)cc1	0.45% (inactive)
O=C(NCc1ccco1)C1CCCN1S(=O)(=O)c1ccccc1C(F)(F)F (stereo not given)	-2.37% (inactive)
Fc1ccccc1-c1cc2cc3c(cc2cn1)OCO3	5.75% (active)
C[C@@H](CN1C2=NC[C@@H](Cc3ccccc3)N2C[C@H]1Cc1ccc(O)cc1)NC(=O)CCC1CCCCC1	-1.42% (inactive)
N#CC1=C(N)Oc2c(sc3ccccc23)C1c1ccco1 (stereo not given)	6.9% (active)
O=C(Oc1ccc(-c2nc(-c3ccccn3)no2)cc1)c1ccccc1	0.86% (inactive)
CSCCC(NC(=O)c1ccco1)C(=O)Nc1cc(C)ccn1 (stereo not given)	5.45% (inactive)
O=C(O)c1ccccc1-c1ccccc1C(=O)NCCc1ccccc1	-1.14% (inactive)
O=C(Nc1ccccc1)Nc1nc2ccccc2s1	15.3% (active)
N#CCC[C@H]1CC[C@]2(CCCN(Cc3ccc(Cl)cc3)C2)O1	-0.47% (inactive)
CC(C)CNC(=O)OCc1cn(Cc2ccc(F)cc2)nn1	-2.06% (inactive)
COc1ccc(OCc2cc(C(=O)NCC3(C)COC3)no2)c(Cl)c1	1.3% (inactive)
